Measurements published in PubChem BioAssay (EPA / NIEHS).
Inconclusive results are not listed. Activity calls are given as the source filed them. How the source made its calls: active means hit-call score of the fitted dose curve at least 0.9, where 1 is the maximum; inconclusive means response in the unintended direction; inactive means score below 0.9. Peptide text beside a SMILES is read from it.

Biological target: Peroxisome proliferator-activated receptor gamma (Homo sapiens) (UniProt P37231)
Sequence (P37231 whole entry, looked up): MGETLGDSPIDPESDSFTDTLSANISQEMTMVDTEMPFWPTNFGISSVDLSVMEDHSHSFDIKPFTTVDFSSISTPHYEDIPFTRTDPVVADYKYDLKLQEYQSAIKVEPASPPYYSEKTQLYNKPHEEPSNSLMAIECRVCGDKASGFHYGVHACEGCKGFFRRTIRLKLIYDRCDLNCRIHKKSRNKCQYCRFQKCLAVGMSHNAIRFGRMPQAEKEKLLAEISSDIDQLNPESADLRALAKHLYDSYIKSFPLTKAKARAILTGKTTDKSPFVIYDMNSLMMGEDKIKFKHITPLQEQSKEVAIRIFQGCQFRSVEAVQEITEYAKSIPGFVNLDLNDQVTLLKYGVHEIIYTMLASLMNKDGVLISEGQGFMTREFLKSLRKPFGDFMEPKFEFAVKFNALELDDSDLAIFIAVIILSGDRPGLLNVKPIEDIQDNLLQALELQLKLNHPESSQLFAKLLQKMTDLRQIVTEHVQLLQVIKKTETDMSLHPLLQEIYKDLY
Assay: ATG_PPARg_TRANS: Attagene TRANS-FACTORIAL HepG2 Assay for human Peroxisome Proliferator-activated Receptor-gamma (PPARg) (AID 2283007)
Experimental: ATG_TRANS is a cell-based, multiplexed-readout assay that uses HepG2, a human liver cell line, with measurements taken at 24 hours after chemical dosing in a 24-well plate.ATG_PPARg_TRANS is one of 30 assay component(s) measured or calculated from the ATG_TRANS assay. It is designed to make measurements of mRNA induction, a form of inducible reporter, as detected with fluorescence intensity signals by Reverse transcription polymerase chain reaction (RT-PCR) and Capillary electrophoresis technology.Data from the assay component ATG_PPARg_TRANS was analyzed into 1 assay endpoint. This assay endpoint, ATG_PPARg_TRANS, was analyzed in the positive analysis fitting direction relative to DMSO as the negative control and baseline of activity. Using a type of inducible reporter, measures of mRNA for gain-of-signal activity can be used to understand the reporter gene at the transcription factor-level as they relate to the gene PPARG. Furthermore, this assay endpoint can be referred to as a primary readout, because this assay has produced multiple assay endpoints where this one serves a reporter gene function. To generalize the intended target to other relatable targets, this assay endpoint is annotated to the nuclear receptor intended target family, where the subfamily is non-steroidal.
Human liver HepG2 cells are transiently transfected with multiple reporter transcription units (MRTUs) in 6-well plates using FuGene 6 reagent (Roche; 3 ml FuGene/1 mg DNA). The MRTU constructs are regulated by a cis-regulating element (promoter). […] A major difference between the CIS and TRANS system is that in CIS activities of endogenous TFs are measured, whereas the TRANS assay evaluates changes in activities of exogenous, chimeric NR-Gal4 proteins. […] At the end of 24 hour incubation, total RNA was isolated using TriZol reagent (Invitrogen). The isolated RNA is then reverse-transcribed using oligo(dT) primer and Mo-MLV reverse transcriptase (Invitrogen) with DNAse I (Ambion) treatment for 30 min. The one-tenth of the produced cDNA was amplified by PCR using Taq DNA polymerase (Invitrogen) and two reporter sequence-specific primers. The PCR products were fluorescently labeled by primer extension with 6-arboxyfluorescein (6-FAM) 5'-labeled reporter sequence-specific primer (2 min at 95 C, 20 s at 68 C and 10 min at 72 C) and these products were digested with 5U of HpaI (New England Biolabs) for 2h at 37 C. The fragments were purified using Qiaquick PCR columns (Qiagen), analyzed on an ABI 3130xL genetic analyzer (Applied Biosystems) with peak positions identified by using a set of X-rhodamine (ROX)-labeled MapMarker1000 molecular weight standards (BioVentures). The raw capillary electrophoresis data was processed using Attagraph software (Attagene).

SMILES	outcome	AC50
C=Cc1cccc(C)c1	inactive	
CCCCCCCCCCCC(=O)N(C)CC(=O)O		13.1 µM (active)
NNS(=O)(=O)c1ccc(Oc2ccc(S(=O)(=O)NN)cc2)cc1	inactive	
CC(C=O)c1ccccc1 (stereo not given)	inactive	
CC(C)(c1ccccc1)c1ccc(Nc2ccc(C(C)(C)c3ccccc3)cc2)cc1	inactive	
c1ccc2cnccc2c1	inactive	
CCCCOCC(C)O (stereo not given)	inactive	
C=CCCCCCCCCO	inactive	
CC(=O)OCc1ccccc1	inactive	
COC(=O)c1ccc(C(=O)OC)c(C(=O)OC)c1		34.5 µM (active)
CCCC(C)C(=O)OCC (stereo not given)	inactive	
CC(C)CCOCc1ccccc1	inactive	
CO[Si](C)(C)OC	inactive	
COc1ccc(C(=O)c2ccccc2)c(O)c1		33.1 µM (active)
CC(C)=CCCC(C)=CC#N	inactive	
CCCCCCCCCCCCCc1ccccc1	inactive	
CC(C)[N+](C)(CCOC(=O)C1c2ccccc2Oc2ccccc21)C(C)C		58.2 µM (active)
C=CCNCC=C	inactive	
N=C1C=CC(=C(c2ccc(N)cc2)c2ccc(N)cc2)C=C1		31.9 µM (active)
C=C(C)C(=O)OCC(O)COc1ccc(C(C)(C)c2ccc(OCC(O)COC(=O)C(=C)C)cc2)cc1 (stereo not given)		7.32 µM (active)

SMILES	outcome	AC50
CCOC(=O)c1ccc(C)cc1	inactive	
CCCCCCCCCCCC(C)=O		51 µM (active)
CCCCCCCOC(=O)c1ccc(O)cc1	inactive	
C=CCCCCCCCCC=O		61.7 µM (active)
CCOC(=O)C1=NN(c2ccc(Cl)cc2Cl)C(C)(C(=O)OCC)C1 (stereo not given)		87.1 µM (active)
CCCCCCCCCCCCC	inactive	
[Cl][Eu]([Cl])[Cl]	inactive	
O=C1CCCCCCCCCCC1	inactive	
CC/C=C\C/C=C\C/C=C\CCCCCCCC(=O)OC		14.8 µM (active)
CCCCc1ccc(Cl)cc1	inactive	
COC(=O)[C@H](Cc1ccccc1)NC(=O)[C@@H](N)CC(=O)O (H-Asp-Phe-OMe)	inactive	
CCCCCCCCCCCCc1ccc(O)cc1	inactive	
Cc1ccc(S(=O)(=O)N=C=O)cc1	inactive	
CCCCCCOC(=O)CCCCC(=O)OCCCCCC	inactive	
O=C(OCc1ccccc1)c1ccc(O)cc1		49.9 µM (active)
CCNc1nc(NC(C)(C)C)nc(OC)n1	inactive	
CCCCCCCCCCCC(=O)OCC	inactive	
CC(C)CC(=O)OCc1ccccc1	inactive	
CC1CCC(=O)C1=O (stereo not given)	inactive	
COc1cc(O)c(C(=O)c2ccccc2)cc1S(=O)(=O)O	inactive	
